# Many of the other results were omitted from the sample, so the strongest signals are more common in it than they were.
# Columns and labels:
# Assay in all cases: glycan array binding signal (z-score within array); higher = stronger binding
# Details in all cases: glycan notation: IUPAC condensed, linker removed
# [1] = target: Fuc(a1-2)Gal(b1-3)GalNAc(b1-3)Gal
# Summary of the method: (§1)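 Glycan array data came from 3228 arrays in the Consortium for Functional Glycomics database, and only arrays with an available protein sequence were kept. Glycan names were put into IUPAC-condensed notation, and columns mapping to the same glycan were averaged. The binding signal is a within-array Z-score, averaged across arrays of one protein sequence run at different concentrations or buffers and across linkers. A negative Z-score can be read as non-binding.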
# [2] = target: Fuc(a1-2)Gal(b1-3)[Fuc(a1-4)]GlcNAc
# Summary of the method: as §1
# [3] = target: Fuc(a1-2)Gal(b1-4)Glc
# Summary of the method: as §1
# [4] = target: Fuc(a1-2)Gal(b1-4)GlcNAc(b1-3)Gal(b1-4)GlcNAc(b1-3)Gal(b1-4)GlcNAc
# Summary of the method: as §1
# [5] = target: Fuc(a1-2)[Gal(a1-3)]Gal(b1-3)GlcNAc(b1-6)GalNAc
# Summary of the method: as §1
# [6] = target: Fuc(a1-3)[Gal(b1-4)]Glc6S
# Summary of the method: as §1
# [7] = target: Fuc(a1-3)[Gal(b1-4)]GlcNAc(b1-2)Man(a1-3)[Fuc(a1-3)[Gal(b1-4)]GlcNAc(b1-2)Man(a1-6)]Man(b1-4)GlcNAc(b1-4)[Fuc(a1-6)]GlcNAc
# Summary of the method: as §1
# [8] = target: Fuc(a1-3)[Gal(b1-4)]GlcNAc(b1-6)GalNAc
# Summary of the method: as §1
# [9] = target: Gal(b1-3)Gal(b1-4)GlcNAc
# Summary of the method: as §1
# [10] = target: Gal(b1-4)GlcNAc(b1-2)Man(a1-6)Man(b1-4)GlcNAc(b1-4)GlcNAc
# Summary of the method: as §1
# [11] = target: Gal(b1-4)GlcNAc(b1-3)Gal(b1-4)GlcNAc(b1-2)[Gal(b1-4)GlcNAc(b1-3)Gal(b1-4)GlcNAc(b1-6)]Man(a1-6)[Gal(b1-4)GlcNAc(b1-3)Gal(b1-4)GlcNAc(b1-2)Man(a1-3)]Man(b1-4)GlcNAc(b1-4)GlcNAc
# Summary of the method: as §1
# [12] = target: Gal(b1-4)GlcNAc(b1-3)Gal(b1-4)GlcNAc(b1-2)[Gal(b1-4)GlcNAc(b1-3)Gal(b1-4)GlcNAc(b1-6)]Man(a1-6)[Gal(b1-4)GlcNAc(b1-3)Gal(b1-4)GlcNAc(b1-2)Man(a1-3)]Man(b1-4)GlcNAc(b1-4)[Fuc(a1-6)]GlcNAc
# Summary of the method: as §1
# [13] = target: Gal(b1-4)GlcNAc(b1-3)Gal(b1-4)GlcNAc(b1-3)Gal(b1-4)GlcNAc(b1-3)Gal(b1-4)GlcNAc(b1-3)Gal(b1-4)GlcNAc(b1-2)Man(a1-3)[Gal(b1-4)GlcNAc(b1-3)Gal(b1-4)GlcNAc(b1-3)Gal(b1-4)GlcNAc(b1-3)Gal(b1-4)GlcNAc(b1-3)Gal(b1-4)GlcNAc(b1-2)Man(a1-6)]Man(b1-4)GlcNAc(b1-4)[Fuc(a1-6)]GlcNAc
# Summary of the method: as §1
# [14] = target: Gal(b1-4)GlcNAc(b1-3)Gal(b1-4)GlcNAc(b1-3)[Gal(b1-4)GlcNAc(b1-3)Gal(b1-4)GlcNAc(b1-6)]GalNAc
# Summary of the method: as §1
# [15] = target: Gal3S(b1-4)[Fuc(a1-3)]GlcNAc6S
# Summary of the method: as §1
# [16] = target: GalNAc(b1-4)GlcNAc(b1-2)Man(a1-3)[GalNAc(b1-4)GlcNAc(b1-2)Man(a1-6)]Man(b1-4)GlcNAc(b1-4)GlcNAc
# Summary of the method: as §1
# [17] = target: GalNAc(b1-4)GlcNAc(b1-3)GalNAc(b1-4)GlcNAc
# Summary of the method: as §1
# [18] = target: Glc(a1-6)Glc(a1-6)Glc(a1-6)Glc
# Summary of the method: as §1
# [19] = target: GlcNAc(b1-3)Gal(b1-4)GlcNAc(b1-3)Gal(b1-4)GlcNAc(b1-3)Gal(b1-4)GlcNAc(b1-3)Gal(b1-4)GlcNAc(b1-2)Man(a1-3)[GlcNAc(b1-3)Gal(b1-4)GlcNAc(b1-3)Gal(b1-4)GlcNAc(b1-3)Gal(b1-4)GlcNAc(b1-3)Gal(b1-4)GlcNAc(b1-2)Man(a1-6)]Man(b1-4)GlcNAc(b1-4)[Fuc(a1-6)]GlcNAc
# Summary of the method: as §1
# [20] = target: GlcNAc(b1-3)Gal(b1-4)GlcNAc(b1-3)GalNAc
# Summary of the method: as §1
# [21] = target: GlcNAc(b1-3)GalNAc
# Summary of the method: as §1
# [22] = target: GlcNAc(b1-3)Man
# Summary of the method: as §1
# [23] = target: GlcNAc(b1-3)[GlcNAc(b1-4)][GlcNAc(b1-6)]GlcNAc
# Summary of the method: as §1
# [24] = target: Kdn(a2-6)Gal(b1-4)GlcNAc
# Summary of the method: as §1
# [25] = target: Man(a1-2)Man(a1-6)[Man(a1-3)]Man(a1-6)[Man(a1-2)Man(a1-2)Man(a1-3)]Man
# Summary of the method: as §1
# [26] = target: Man(a1-2)Man(a1-6)[Man(a1-3)]Man(a1-6)[Man(a1-2)Man(a1-2)Man(a1-3)]Man(b1-4)GlcNAc(b1-4)GlcNAc
# Summary of the method: as §1
# [27] = target: Man(a1-3)[Man(a1-6)]Man(a1-6)[Man(a1-2)Man(a1-3)]Man(b1-4)GlcNAc(b1-4)GlcNAc
# Summary of the method: as §1
# [28] = target: Man(a1-3)[Man(a1-6)]Man(a1-6)[Man(a1-3)]Man
# Summary of the method: as §1
# [29] = target: Neu5Ac(a2-3)Gal(b1-3)GlcNAc
# Summary of the method: as §1
# [30] = target: Neu5Ac(a2-3)Gal(b1-3)GlcNAc(b1-2)Man
# Summary of the method: as §1
# [31] = target: Neu5Ac(a2-3)Gal(b1-4)GlcNAc(b1-2)Man(a1-3)[Neu5Ac(a2-3)Gal(b1-4)GlcNAc(b1-2)Man(a1-6)]Man(b1-4)GlcNAc(b1-4)GlcNAc
# Summary of the method: as §1
# [32] = target: Neu5Ac(a2-3)Gal(b1-4)GlcNAc(b1-2)[Neu5Ac(a2-3)Gal(b1-4)GlcNAc(b1-6)]Man(a1-6)[Neu5Ac(a2-3)Gal(b1-4)GlcNAc(b1-2)Man(a1-3)][GlcNAc(b1-4)]Man(b1-4)GlcNAc(b1-4)GlcNAc
# Summary of the method: as §1
# [33] = target: Neu5Ac(a2-3)Gal(b1-4)GlcNAc(b1-3)GalNAc
# Summary of the method: as §1
# [34] = target: Neu5Ac(a2-3)Gal(b1-4)GlcNAc(b1-3)[Neu5Ac(a2-3)Gal(b1-4)GlcNAc(b1-6)]GalNAc
# Summary of the method: as §1
# [35] = target: Neu5Ac(a2-3)Gal(b1-4)GlcNAc(b1-6)[Gal(b1-3)]GalNAc
# Summary of the method: as §1
# [36] = target: Neu5Ac(a2-3)Gal(b1-4)[Fuc(a1-3)]GlcNAc(b1-3)Gal
# Summary of the method: as §1
# [37] = target: Neu5Ac(a2-6)Gal(b1-4)GlcNAc(b1-2)Man(a1-3)[Neu5Ac(a2-6)Gal(b1-4)GlcNAc(b1-2)Man(a1-6)]Man(b1-4)GlcNAc(b1-4)GlcNAc
# Summary of the method: as §1
# [38] = target: Neu5Ac(a2-6)Gal(b1-4)GlcNAc(b1-3)Gal(b1-4)GlcNAc(b1-3)Gal(b1-4)GlcNAc(b1-2)Man(a1-3)[Neu5Ac(a2-6)Gal(b1-4)GlcNAc(b1-3)Gal(b1-4)GlcNAc(b1-3)Gal(b1-4)GlcNAc(b1-2)Man(a1-6)]GalNAc
# Summary of the method: as §1
# [39] = target: Neu5Ac(a2-6)Gal(b1-4)GlcNAc(b1-3)Gal(b1-4)GlcNAc(b1-3)GalNAc
# Summary of the method: as §1
# [40] = target: Neu5Ac(a2-6)Gal(b1-4)GlcNAc(b1-3)Gal(b1-4)[Fuc(a1-3)]GlcNAc(b1-3)Gal(b1-4)[Fuc(a1-3)]GlcNAc
# Summary of the method: as §1
# [41] = target: Neu5Ac(b2-6)GalNAc
# Summary of the method: as §1
# [42] = target: Neu5Gc(a2-8)Neu5Gc(a2-3)Gal(b1-4)GlcNAc
# Summary of the method: as §1
binder,measurement,setting,value
Pwp7 (Candida glabrata) (protein) MGSSHHHHHHSSGLVPRGSHMASKNPVDFPNLCQYPNLDGAVAGFDTEIYNADPSILINFSLWPILQFPKEWHKTIGRAITTQTNFKLPASDTTLFGVSIPTQNILIEFRGYFIPPKSGTYTFALYLTDDGSAMFLGNDAAFPCGNITSWSNPTNDQVSVSDYDPKKKTLTVYMVAGVAYPLRIAYYNREKGGSLTASFVDPDGLTHSDWNGYIWTLPSCDNCKYS,glycan array binding signal (z-score),[1],-0.017
same,glycan array binding signal (z-score),[2],-0.614
same,glycan array binding signal (z-score),[3],-0.416
same,glycan array binding signal (z-score),[4],-0.218
same,glycan array binding signal (z-score),[5],0.673
same,glycan array binding signal (z-score),[6],2.63
same,glycan array binding signal (z-score),[7],-0.531
same,glycan array binding signal (z-score),[8],-0.313
same,glycan array binding signal (z-score),[9],-0.059
same,glycan array binding signal (z-score),[10],0.711
same,glycan array binding signal (z-score),[11],4.75
same,glycan array binding signal (z-score),[12],0.752
same,glycan array binding signal (z-score),[13],2.19
same,glycan array binding signal (z-score),[14],2.23
same,glycan array binding signal (z-score),[15],-0.723
same,glycan array binding signal (z-score),[16],2.13
same,glycan array binding signal (z-score),[17],-0.44
same,glycan array binding signal (z-score),[18],1.4
same,glycan array binding signal (z-score),[19],2.91
same,glycan array binding signal (z-score),[20],2.79
same,glycan array binding signal (z-score),[21],-0.079
same,glycan array binding signal (z-score),[22],-0.272
same,glycan array binding signal (z-score),[23],-1.58
same,glycan array binding signal (z-score),[24],-0.857
same,glycan array binding signal (z-score),[25],-0.467
same,glycan array binding signal (z-score),[26],-0.429
same,glycan array binding signal (z-score),[27],-0.076
same,glycan array binding signal (z-score),[28],2.11
same,glycan array binding signal (z-score),[29],-0.487
same,glycan array binding signal (z-score),[30],0.574
same,glycan array binding signal (z-score),[31],0.472
same,glycan array binding signal (z-score),[32],10.8
same,glycan array binding signal (z-score),[33],-0.11
same,glycan array binding signal (z-score),[34],2.25
same,glycan array binding signal (z-score),[35],-0.55
same,glycan array binding signal (z-score),[36],-0.216
same,glycan array binding signal (z-score),[37],0.696
same,glycan array binding signal (z-score),[38],3.78
same,glycan array binding signal (z-score),[39],0.805
same,glycan array binding signal (z-score),[40],-0.43
same,glycan array binding signal (z-score),[41],-0.387
same,glycan array binding signal (z-score),[42],-0.224

# — the supplement of paper PMC8728848
